M4 ag: CHRM4 agonism in calcium assay. AID 624127. actives 0.14% (n = 360,000). CHO-K1 hM4/Gqi5, Fluo-8 calcium fluorescence; vehicle 0%, full acetylcholine response 100%. activation, % at 3 µM. P08173;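 active = activation above the run mean over all test wells plus 3 SD, cut at about 32% in these data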;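 note: peak over basal fluorescence ratio per well then scaled between controls; 0% = DMSO wells and 100% = acetylcholine at EC100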
Target sequence (P08173 whole entry, looked up): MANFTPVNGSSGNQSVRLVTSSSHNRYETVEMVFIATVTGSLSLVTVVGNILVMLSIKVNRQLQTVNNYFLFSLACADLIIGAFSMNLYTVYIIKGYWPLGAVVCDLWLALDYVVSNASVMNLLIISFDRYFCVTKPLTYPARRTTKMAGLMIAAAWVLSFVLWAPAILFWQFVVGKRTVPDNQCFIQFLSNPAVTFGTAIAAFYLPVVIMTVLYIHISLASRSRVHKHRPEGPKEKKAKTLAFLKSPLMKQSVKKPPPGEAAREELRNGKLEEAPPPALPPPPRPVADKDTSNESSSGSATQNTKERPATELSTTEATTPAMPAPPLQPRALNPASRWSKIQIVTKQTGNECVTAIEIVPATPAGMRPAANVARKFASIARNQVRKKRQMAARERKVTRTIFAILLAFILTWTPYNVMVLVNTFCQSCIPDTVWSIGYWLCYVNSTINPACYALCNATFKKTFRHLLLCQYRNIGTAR
CHO-K1 Ca PAM: counter-screen for M1 PAMs: effect in parental CHO-K1 cells. ATP EC20, Fluo-8 calcium fluorescence; 0% at ATP EC20, 100% at ATP max. actives 0.02% (n = 360,000). activation, % at 3 µM. AID 602247;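 active = activation above the run cutoff, the mean activation of all test compounds plus 3 SD, cut at about 40% in these data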;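 note: peak over basal fluorescence ratio in a 140 s read after ATP addition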
CHRM4 antagonist: antagonists of human muscarinic M4 receptor (CHRM4) | CHO-hM4 cells, ACh EC80, Fluo-8 calcium fluorescence | inhibition, % at 3 µM | AID 624125 | actives 0.73% (n = 360,000);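 active = inhibition above its plate's cutoff, the mean inhibition of sample wells plus 3 SD, cut at about 27% in these data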;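 note: 0% = acetylcholine EC80 with DMSO and 100% = DMSO without agonist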
M1 ag parental: M1 agonist counterscreen hit in parental CHO-K1 cells | Fluo-8 calcium fluorescence; scaled to maximal ATP response, vehicle zero | actives 0.48% (n = 360,000) | AID 602248 | activation, % at 3 µM; in the data active = activation above about 15%;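 note: untransfected CHO-K1 host cells lacking M1 receptor as counterscreen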
CHO-K1 Ca antag: M1 antagonist counterscreen hit in parental CHO-K1 cells; ATP-induced calcium, Fluo-8 fluorescence; inhibition, % at 3 µM; actives 0.6% (n = 360,000);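 active = inhibition above a per-plate cutoff, the plate's mean sample inhibition plus 3 SD, cut at about 24% in these data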;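 note: 0% = DMSO plus EC80 ATP and 100% = DMSO alone without ATP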
CHRM4 PAM: CHRM4 positive allosteric modulation; P08173; actives 0.4% (n = 360,000); AID 624126; CHO-K1 hM4/Gqi5, Fluo-8 calcium fluorescence, ACh EC20; 0% = ACh EC20, 100% = maximal ACh; activation, % at 3 µM;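 active = activation above its plate's cutoff, the mean activation of sample wells plus 3 SD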
* = called active by the depositor. Compounds with a hit are over-represented: about 2% of the library has one in this group of screens.

SMILES	M4 ag	CHO-K1 Ca PAM	CHRM4 antagonist	M1 ag parental	CHO-K1 Ca antag	CHRM4 PAM
CC(C)(C)NCc1cc(Cl)ccc1OCc1ccccc1F	3	16	4	15*	3	-4
Cc1nc2ccccc2n1CC(=O)c1ccccc1	2	-17	-1	1	12	-2
CCC(NC(=O)c1cc(COc2cc(C)c(Cl)c(C)c2)on1)c1ccncc1 (stereo not drawn)	23	2	8	17*	3	-2
CCc1ccccc1NC(=O)COC(=O)C1CC(=O)N(c2ccc(F)cc2)C1 (stereo not drawn)	1	-8	13	0	29*	-8
COc1cccc(CNC(=O)CCC2CCCN(C3CCOCC3)C2)c1 (stereo not drawn)	0	-9	8	0	7	3
O=C(NCCN1CCN(c2ccccc2)CC1)Nc1ccc(Cl)cc1	14	3	-20	16*	-17	-7
Nc1nc(-c2ccccc2)c(-c2ccccc2)n1N	4	-17	5	1	11	-2
C=CC[C@H](CC(=O)N(CCO)Cc1ccccc1)C(=O)N[C@H](COC(=O)[C@@H](CC=C)CC(=O)OC(C)(C)C)Cc1c[nH]c2ccccc12	14	10	27*	2	2	-4
CN(C)CCCNC(=O)N1c2ccccc2C=Cc2ccccc21	1	10	68*	1	-10	-16
Nc1nonc1C(=O)NCCNCc1ccccc1OCc1ccccc1F	11	19	5	4	-10	-10
Cc1cc(C)c2c(N)c(C(=O)NC3CCCC3)sc2n1	36*	24	61*	11	-5	52*
CN(CC/C=C1/c2ccccc2CSc2ccccc21)CCCO	7	16	65*	2	-6	-38
O=C(CCc1nnc2n(Cc3ccc(F)cc3)c(=O)c3ccccc3n12)NCCCN1CCOCC1	13	6	8	4	-3	-1
Cc1cccc(C(O)c2ncc(-c3cccc(C(F)(F)F)c3)[nH]2)c1C (stereo not drawn)	4	-7	-17	1	-6	7
COc1ccc(C(=O)CCc2ccccc2)c(O)c1	8	-27	6	2	29*	-30
CCOC(=O)C1=NN(C(=O)c2ccc(OC)cc2)C(O)(c2ccc(Cl)cc2)C1 (stereo not drawn)	3	25	3	8	1	2
Cc1cc(C)n2nc(CNS(=O)(=O)c3ccc([N+](=O)[O-])cc3)nc2n1	0	2	-3	1	-6	4
C/C=C(\C)C(=O)NCCN1C2=NC[C@@H](C)N2C[C@@H]1Cc1ccc(OC)cc1	1	25	-7	1	-11	-2
Cc1cnc(C(=O)N2CCCC(N3CCN(c4ccccc4C)CC3)C2)cn1 (stereo not drawn)	0	0	2	0	-7	-1
O=C(Cn1c(C(F)(F)F)nc2ccccc21)N/N=C/c1ccco1	2	10	-2	17*	11	4
CCN(CC)CCNC(=O)c1cc(Br)c(N)cc1OC	0	-13	-4	0	35*	-2
C/C(=N\NC(=O)c1ccccc1)c1ccc(-n2ccnc2)cc1	1	-14	0	0	28*	-5
COc1ccc(OCC(O)CN(C2CCCCC2)C2CCCCC2)cc1 (stereo not drawn)	1	-5	3	0	26*	-2
CCOC(=O)c1ccc(NC(=O)c2nc[nH]c2C(=O)NCCCNC(=O)c2[nH]cnc2C(=O)Nc2ccc(C(=O)OCC)cc2)cc1	1	13	-6	0	-9	4
O=C(CCSc1ccccc1)Nc1ccccc1C(=O)N1CCCC1	5	-13	7	0	16	1
SMILES	M4 ag	CHO-K1 Ca PAM	CHRM4 antagonist	M1 ag parental	CHO-K1 Ca antag	CHRM4 PAM
CN(C)CC/C=C1\c2cc(Cl)ccc2Sc2cc(F)c(F)cc21	6	15	98*	2	-2	-56
Cc1cc(C)c(C(=O)COc2cccnc2[N+](=O)[O-])cc1C	0	20	4	1	-8	1
CCCCCCCCCCC[N+](C)(C)CC/C=C1/c2ccccc2Sc2ccc(Cl)cc21	1	3	52*	3	-14	-19
O=C(Nc1ccc(Nc2ccccc2)cc1)N1CCOCC1	4	6	-13	2	-12	1
Nc1nonc1C(=O)NCCNCc1cc(Br)ccc1OCc1ccccc1F	16	-4	32*	12	14	-16
O=C1c2cccc3cccc(c23)C(=O)N1CC1CCN(CC(O)COc2ccc3ccccc3c2)CC1 (stereo not drawn)	26	11	101*	11	-2	-44
COc1ccc(C2C3=C(Nc4ncnn42)c2ccccc2CCC3)cc1 (stereo not drawn)	1	-5	13	0	0	8
COCCN(CC(=O)NC1CCCCC1)C(=O)/C=C/C(=O)c1ccc(OC)cc1O	2	19	18	2	-5	-5
O=C1NCCc2c1[nH]c1c(Cl)ccc(Cl)c21	2	12	-5	0	-6	13
COc1ccc(Cl)cc1N(CC(=O)NC(C)(C)C)S(=O)(=O)c1ccc(C)c([N+](=O)[O-])c1	1	26	-4	0	-13	22*
Cc1cccc(N2CC(O)(c3cccs3)[N+]3=C2CCCC3)c1C (stereo not drawn)	16	-1	30*	6	8	-24
CC(=O)Nc1ccc(S(=O)(=O)NCC(=O)OCC(=O)N2CCN(c3ccccc3)CC2)cc1	1	12	-5	0	-2	-1
COC(=O)C1=C(C(=O)OC)[C@@H]2Nc3ccccc3[C@@]23C[C@@H](C(=O)OC)N(C(=O)c2cccs2)C3=N1	0	5	-13	0	-11	25*
COc1cccc2c(=O)n(CC(=O)NCCc3ccccc3)ccc12	0	0	29*	0	-8	15
COc1cc(/C=N/N=C(N)N)ccc1OCc1ccccc1Cl	0	22	0	14	7	1
Cc1ccc(CC(=O)Nc2ccncc2)cc1	8	-10	2	6	36*	-10
COc1ccc(/C=N/NC(=O)c2nnn(-c3nonc3N)c2-c2cccc(OC)c2)cc1	10	29	-12	9	-16	5
Cc1ccc(C(=O)OCc2nc3ccccc3s2)o1	0	5	-2	16*	3	4
Cc1ccc2nc(-c3ccc(NS(=O)(=O)c4ccc(F)c(F)c4)cc3)sc2c1	3	-1	4	0	6	4
Cc1cc(C)nc(NS(=O)(=O)c2ccc(NC(=O)Cc3ccccc3)cc2)n1	13	-10	18	5	24*	-12
C[C@@H](NC(=O)Cn1cnc2c(OCc3ccccc3)ncnc21)c1cccc2ccccc12	14	10	57*	2	-11	56*

Bioassay records as filed in PubChem BioAssay.
